According to PubChem BioAssay:
Active and inactive are the calls of the source.

Assays:
[1] = test system: Human papillomavirus type 1a protein E7 (residues 44-93); assay: HPV1a E7 fragment binders on microarrays, primary screen, biochemical, small-molecule microarray, residues 44-93, 635 nm fluorescence (AID 1108); conditions: small-molecule microarray binding, fluorescence 635 nm; higher = more signal;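 note: E7 fragment applied at 1 µg/mL in TBST for 1 h at 4 C; score combines spot fluorescence with its signal to noise ratio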
[2] = modulators of HCV replicon luciferase signal, primary screen, HCV replication inhibitor project, Huh7 cells, luciferase reporter (AID 1109); conditions: 48 h, higher = more signal;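 note: huh7 hepatoma cells harbouring a luciferase neomycin HCV replicon reporter; luciferase luminescence as measure of HCV replicon replication; test concentration not given here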
[3] = target: Left-right determination factor 2 (Homo sapiens) (UniProt O00292); assay: LEFTY2 binders on small-molecule microarrays, primary screen, biochemical, small-molecule microarray, 635 nm fluorescence scan (AID 1110); conditions: LEFTY2 binding, higher = more signal
Sequence of Left-right determination factor 2 (Homo sapiens) (O00292 whole entry, looked up): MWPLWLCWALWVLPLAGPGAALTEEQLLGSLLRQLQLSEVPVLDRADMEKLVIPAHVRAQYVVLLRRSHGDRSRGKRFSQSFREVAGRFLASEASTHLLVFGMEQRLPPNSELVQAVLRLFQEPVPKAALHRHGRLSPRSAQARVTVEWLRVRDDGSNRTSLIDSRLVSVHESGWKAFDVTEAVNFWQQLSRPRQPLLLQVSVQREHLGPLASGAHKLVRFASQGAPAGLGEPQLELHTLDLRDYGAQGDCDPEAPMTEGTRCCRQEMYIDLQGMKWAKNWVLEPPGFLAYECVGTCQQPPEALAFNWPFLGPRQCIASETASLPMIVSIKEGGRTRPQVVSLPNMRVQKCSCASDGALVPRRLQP

[4] = target: Calmodulin-1 (Homo sapiens) (UniProt P0DP23); assay: CALM1 binders on microarrays, EGTA buffer, profiling panel, biochemical, small-molecule microarray, Cy5-labelled CALM1 (AID 1111); conditions: Cy5-CALM1 binding fluorescence, higher = more signal;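 note: labelled calmodulin applied in Tris saline Tween buffer holding calcium plus EGTA and DTT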
[5] = target: Calmodulin-1 (Homo sapiens) (UniProt P0DP23); assay: calcium-bound CALM1 binders on microarrays, profiling panel, artefact control for SMM control-protein annotation, biochemical, small-molecule microarray, Cy5-labelled CALM1, plus calcium (AID 1112); conditions: Cy5-CALM1 binding fluorescence, higher = more signal;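 note: score merges spot fluorescence with signal to noise from triplicate slides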
[6] = small-molecule microarray binders of probe aWnt5a, primary screen, biochemical, biotinylated probe, 635/667 nm fluorescence (AID 1113); conditions: higher = more signal;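 note: score merges 667 nm fluorescence intensity with signal-to-noise per printed feature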
[7] = small-molecule microarray binders of probe aShh, primary screen, biochemical, biotinylated probe, 635/667 nm fluorescence (AID 1114); conditions: higher = more signal;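 note: probe is biotin-labelled aShh protein from a stem cell growth factor screen; measures binding of labelled protein to compounds printed on the slide; score merges feature fluorescence at 667 nm with signal-to-noise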
[8] = small-molecule microarray binders of probe aNog, primary screen, biochemical, biotinylated probe, 635/667 nm fluorescence (AID 1115); conditions: higher = more signal;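 note: probe is biotinylated aNog protein used at 0.15 µg/mL for 1 h at 4 C; z-score combines 667 nm fluorescence of each spot with its signal to noise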
[9] = target: Torsin-1A-interacting protein 1 (Homo sapiens) (UniProt Q5JTV8); assay: LAP1 binders from COS7 cell lysate, primary screen, small-molecule microarray, 635/667 nm fluorescence (AID 1116); conditions: COS7-hLAP1 lysate binding, 635 nm fluorescence, higher = more signal
Sequence of Torsin-1A-interacting protein 1 (Homo sapiens) (Q5JTV8 whole entry, looked up): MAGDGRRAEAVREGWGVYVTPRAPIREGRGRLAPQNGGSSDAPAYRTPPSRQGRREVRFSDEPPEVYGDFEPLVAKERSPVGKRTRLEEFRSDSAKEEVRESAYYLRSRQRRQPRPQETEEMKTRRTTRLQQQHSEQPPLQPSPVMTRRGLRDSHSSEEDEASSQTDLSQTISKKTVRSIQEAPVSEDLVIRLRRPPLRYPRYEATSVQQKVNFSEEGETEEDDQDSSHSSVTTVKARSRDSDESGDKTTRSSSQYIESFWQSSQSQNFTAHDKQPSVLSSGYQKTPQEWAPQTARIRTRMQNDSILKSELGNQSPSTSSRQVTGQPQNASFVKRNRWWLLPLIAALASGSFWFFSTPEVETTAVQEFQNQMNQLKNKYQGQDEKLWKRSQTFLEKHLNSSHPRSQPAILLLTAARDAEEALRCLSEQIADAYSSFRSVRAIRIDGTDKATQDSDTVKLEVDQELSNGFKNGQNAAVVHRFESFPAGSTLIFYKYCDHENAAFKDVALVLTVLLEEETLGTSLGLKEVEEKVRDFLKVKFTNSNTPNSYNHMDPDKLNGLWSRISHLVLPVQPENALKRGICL

[10] = target: Alpha-bungarotoxin (Bungarus multicinctus) (UniProt P60615); assay: alpha-bungarotoxin binders on microarray, profiling panel, artefact control for SMM control protein annotation, biochemical, small-molecule microarray, Alexa647 label, 635/667 nm fluorescence (AID 1117); conditions: alpha-BTX-A647 binding fluorescence, higher = more signal
Sequence of Alpha-bungarotoxin (Bungarus multicinctus) (P60615 whole entry, looked up): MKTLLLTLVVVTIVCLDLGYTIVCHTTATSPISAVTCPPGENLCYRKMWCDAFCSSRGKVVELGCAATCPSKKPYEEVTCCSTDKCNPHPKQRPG

Albumin (Bos taurus) = Albumin (Bos taurus) (UniProt P02769); assay: bovine serum albumin binders on microarray, profiling panel, artefact control for SMM control protein annotation, biochemical, small-molecule microarray, Alexa647 label, 635/667 nm fluorescence (AID 1118); conditions: BSA-A647 binding, fluorescence 635 nm, higher = more signal;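 note: score merges 667 nm emission intensity and signal-to-noise per printed compound spot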
Sequence of Albumin (Bos taurus) (P02769 whole entry, looked up): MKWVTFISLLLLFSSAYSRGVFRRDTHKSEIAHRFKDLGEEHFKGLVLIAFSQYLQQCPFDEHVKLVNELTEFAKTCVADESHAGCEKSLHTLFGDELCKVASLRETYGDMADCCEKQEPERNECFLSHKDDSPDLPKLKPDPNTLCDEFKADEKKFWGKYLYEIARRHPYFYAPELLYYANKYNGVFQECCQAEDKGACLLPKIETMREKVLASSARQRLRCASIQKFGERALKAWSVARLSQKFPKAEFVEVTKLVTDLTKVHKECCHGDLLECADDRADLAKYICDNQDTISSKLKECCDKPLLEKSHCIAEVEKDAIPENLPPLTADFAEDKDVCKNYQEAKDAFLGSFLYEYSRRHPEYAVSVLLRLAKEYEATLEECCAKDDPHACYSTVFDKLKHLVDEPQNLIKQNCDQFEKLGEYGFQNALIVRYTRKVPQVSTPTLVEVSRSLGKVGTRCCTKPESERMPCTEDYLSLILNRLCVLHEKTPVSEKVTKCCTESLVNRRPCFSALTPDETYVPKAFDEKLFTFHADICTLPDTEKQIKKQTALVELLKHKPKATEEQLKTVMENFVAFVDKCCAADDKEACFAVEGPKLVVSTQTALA

[11] = small-molecule microarray binders of probe aXIP, primary screen, biochemical, NeuroSMM set, 635/667 nm fluorescence (AID 1119); conditions: higher = more signal, called active from +8 up or from −8 down;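 note: probe is the protein aXip251-270 applied at 1 µg/mL to compound-printed slides; binding of probe to printed compounds measured as 667 nm fluorescence plus signal to noise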
[12] = small-molecule binders of probe aNOTCH3, primary screen, biochemical, small-molecule microarray, 635/667 nm fluorescence (AID 1120); conditions: higher = more signal;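 note: probe is a biotin-tagged antibody raised against NOTCH3 rather than NOTCH3 protein; score merges spot fluorescence near 667 nm with spot signal to noise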
[13] = small-molecule binders of probe aNOTCH2, primary screen, biochemical, small-molecule microarray, 635/667 nm fluorescence (AID 1121); conditions: higher = more signal;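 note: score merges feature fluorescence read at 667 nm with its signal to noise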
[14] = target: Carbonic anhydrase 2 (Homo sapiens) (UniProt P00918); assay: CAII small-molecule binders, profiling panel, biochemical, small-molecule microarray, Alexa647-labelled CAII (AID 1122); conditions: CAII-A647 binding fluorescence, higher = more signal
[15] = COS7 lysate on small-molecule microarray, probe aHis, 635 nm (AID 1123); conditions: COS7 cell lysate, fluorescence, higher = more signal;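 note: z-score combines 667nm fluorescence intensity with signal-to-noise per printed compound spot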
[16] = compound binding in COS7 lysate, probe aLAP1, primary screen, cell lysate, small-molecule microarray (AID 1124); conditions: probe aLAP1, fluorescence, higher = more signal;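 note: lysate comes from COS7 cells expressing LAP1 and is applied at 0.3 µg/mL; score merges spot fluorescence near 667 nm with signal-to-noise over triplicate slides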
Sam68 (KHDRBS1) = assay: Sam68 small-molecule binders, primary screen, biochemical, small-molecule microarray, 635 nm fluorescence (AID 1125); conditions: small-molecule microarray binding, higher = more signal;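 note: score merges 667 nm channel intensity with signal to noise over triplicate slides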
[17] = test system: Chordin-like protein 2 (CHRDL2); assay: CHRDL2 small-molecule binders, primary screen, biochemical, small-molecule microarray, 635 nm fluorescence (AID 1126); conditions: small-molecule microarray binding, fluorescence 635 nm; higher = more signal;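 note: printed compound slides probed with Chrdl2 protein at 4 µg/mL for 1 h at 4 C; score merges 667 nm emission intensity with signal to noise over three replicate slides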
[18] = target: Concanavalin-A (Canavalia ensiformis) (UniProt P02866); assay: ConA small-molecule binders, primary screen, artefact control for SMM control protein annotation, biochemical, small-molecule microarray, Alexa647 label, 635 nm (AID 1127); conditions: ConA-A647 binding fluorescence, higher = more signal;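 note: z combines 667 nm emission intensity with signal-to-noise across three replicate slides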
Sequence of Concanavalin-A (Canavalia ensiformis) (P02866 whole entry, looked up): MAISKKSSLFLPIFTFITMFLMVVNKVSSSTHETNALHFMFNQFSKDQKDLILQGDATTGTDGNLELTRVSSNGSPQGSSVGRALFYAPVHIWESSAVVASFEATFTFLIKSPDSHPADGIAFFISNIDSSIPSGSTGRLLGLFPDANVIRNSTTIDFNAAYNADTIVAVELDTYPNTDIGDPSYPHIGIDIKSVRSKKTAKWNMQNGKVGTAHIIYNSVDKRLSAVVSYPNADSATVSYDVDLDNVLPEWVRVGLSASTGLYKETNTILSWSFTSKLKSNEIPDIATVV

SMILES | composite z-score [1] | z-score [2] | composite z-score [3] | composite z-score [4] | composite z-score [5] | composite z-score [6] | composite z-score [7] | composite z-score [8] | composite z-score [9] | composite z-score [10] | composite z-score (Albumin (Bos taurus)) | composite Z-score [11] | composite z-score [12] | composite z-score [13] | composite z-score [14] | composite z-score [15] | composite z-score [16] | composite z-score (Sam68 (KHDRBS1)) | composite z-score [17] | composite z-score [18]
COCCOC(=O)N1C(=O)[C@@]2(c3ccccc31)[C@H](C(=O)N1CCCCCCC1)[C@H]1C(=O)O[C@H](c3ccccc3)[C@H](c3ccccc3)N1[C@@H]2c1ccccc1OCCO | 1.36 | -1.78 | 0.941 | 2.43 | 1.43 | 0.883 | 2.65 | 2.48 | 4.19 | 2.36 | 0.911 | 3.89 (inactive) | 1.5 | 0.699 | 0.838 | 3.32 | 1.19 | 1.29 | 1.32 | 1.2
COc1ccc(C#Cc2ccc3c(c2)[C@]2(C(=O)N3)[C@H](C(=O)N3CCN(c4ncccn4)CC3)[C@H]3C(=O)O[C@H](c4ccccc4)[C@H](c4ccccc4)N3[C@@H]2c2ccc(O)cc2)cc1 | 1.4 | -1.73 | 0.169 | 1.23 | 0.0193 | 0.115 | 0.315 | -0.406 | 0.399 | 0.531 | 0.413 | 0.345 (inactive) | -0.184 | 0.0086 | 0.327 | 1.19 | 0.76 | 1.3 | 0.7 | 1.05
COc1ccc([Si](C)(C)[C@@H]2[C@@H](CC(=O)N3Cc4ccccc4C[C@H]3CO)O[C@]3(C(=O)N(Cc4cccc(N5C(=O)COc6ccccc65)c4)c4ccccc43)[C@H]2C)cc1 | 1.2 | -3.61 | 0.806 | 1.39 | 0.0626 | -0.103 | -0.214 | -0.253 | 0.875 | 0.875 | 0.566 | 1.33 (inactive) | 0.0905 | -0.177 | 0.423 | 0.629 | 0.344 | 1.07 | 0.692 | 1.11
C=CCC(OC(C)=O)[C@@H]1[C@@H](N(Cc2ccc(-c3ccccc3)cc2)C(=O)c2ccc(C)cc2)c2cc(OCCCO)ccc2N1C(=O)Cc1ccc(OC)cc1 (stereo not given in full) | 0.422 | -0.75 | 0.0181 | -0.0181 | -0.164 | 0.0115 | -0.273 | -0.0579 | 0.0982 | 1.73 | -0.0547 | 0.39 (inactive) | -0.0208 | -0.0131 | -0.249 | 0.0567 | 0.179 | -0.248 | -0.0845 | 0.733
COc1ccc([Si](C)(C)[C@@H]2[C@@H](CCO)O[C@]3(C(=O)N(Cc4cccc(N(C=O)c5ccccc5)c4)c4ccccc43)[C@H]2C)cc1 | -0.179 | -4.85 | -0.223 | 1.13 | 1.09 | -0.176 | 0.0611 | -0.0002 | 0.494 | 0.956 | 0.492 | 0.492 (inactive) | -0.0328 | -0.0876 | 0.457 | 0.46 | -0.206 | 1.32 | -0.179 | 1.1
COc1ccc(C#Cc2ccc3c(c2)[C@]2(C(=O)N3)[C@H](c3ccc(OCCO)cc3)N3[C@H](c4ccccc4)[C@H](c4ccccc4)OC(=O)[C@H]3[C@@H]2C(=O)Nc2nc3ccccc3s2)cc1 | 1.34 | -2 | 0.776 | 1.57 | 0.446 | 0.104 | 0.0711 | 0.83 | 0.0329 | 1.52 | 0.562 | -0.0127 (inactive) | 0.217 | -0.0267 | 0.645 | 2.22 | 0.534 | 1.29 | 0.57 | 1.13
C=CCN1C(=O)[C@@]2(O[C@@H](CCO)[C@H]([Si](C)(C)c3ccc(OC)cc3)[C@H]2C)c2cc(NC(C)=O)ccc21 | 0.128 | -3.7 | 1.45 | 0.793 | 0.509 | 0.0136 | -0.0769 | -0.234 | 1.14 | 0.71 | -0.0164 | 0.347 (inactive) | 0.307 | -0.044 | 0.366 | 2.57 | 0.423 | 1.33 | 0.835 | 0.915
COc1cc(NN2C(C(O)c3ccccc3)C=CC3C(=O)N(c4ccccc4)C(=O)C32)cc(OC)c1OC (stereo not given) | 1.49 | -1.28 | 0.265 | 1.36 | -0.356 | 0.216 | 0.302 | 0.539 | 0.804 | 0.585 | 0.923 | 0.153 (inactive) | 0.569 | -0.124 | 0.831 | 3.3 | 0.263 | 1.31 | -0.0912 | 0.919
C=C(/C(=C/C[C@@H](OC(=O)c1ccncc1)c1ccc(CO)o1)c1cc(C(=O)OC)ccc1OC)C(C)C | 0.838 | -2.03 | 0.512 | 0.224 | -0.0294 | -0.063 | 0.0893 | 0.107 | 0.815 | 0.582 | 0.83 | 0.459 (inactive) | 0.0311 | -0.109 | 0.588 | 1.13 | 0.812 | 1.3 | 0.737 | 1.08
C[N+](C)(C)CCCCNC(=O)[C@H]1C[C@H]2C(=O)N3CCC[C@H]3C(=O)N2[C@H]1c1ccc(O)cc1 | 0.257 | -1.25 | 1.28 | -0.546 | -0.368 | -0.0236 | -0.0146 | -0.0662 | 2.01 | 1.57 | -0.926 | -0.388 (inactive) | 0.0793 | -0.0449 | 0.627 | 2.08 | 0.625 | 0.895 | 1.21 | 1.09
C=C(C)[C@@H]1CC=C(C(O)C2C=CC3C(=O)N(Cc4ccccc4)C(=O)C3N2n2cnnc2)CC1 (stereo not given in full) | 0.146 | -2.2 | -0.485 | 0.133 | 0.3 | 0.0077 | -0.156 | 0.499 | 0.401 | 0.291 | 0.936 | -0.619 (inactive) | 0.0297 | -0.0907 | 0.751 | 0.341 | -0.24 | -0.0341 | -0.918 | 0.317
